The source of these data is ChEMBL document CHEMBL3988442, “University of Dundee, Small-Polar-MMV Screening Library” (2021).

Among all 48,000 compounds or so, about 13,000 (27%) showed an effect of 50% or more. Some of the results follow.

The test system of this experiment is Wolbachia pipientis. The experiment is described as follows: Anti-Wolbachia Cell-Based Screen. It is filed as functional. On the set-up: scale not given: in the data most compounds retested in dose-response had high values. Conditions: 5 µM.
In the case of `Cc1ccc(C(=O)N2CCC(n3cc(CN)nn3)CC2)cc1F`, the “Percent Effect” value stood at 8.756%. The result for `CNC(=O)c1cccc(NC(=O)CN2CCN(S(C)(=O)=O)CC2)c1` reads 1.111%; that for `O=C(N1CCC(OCc2ccccn2)CC1)C1(c2ccc(F)cc2)CC1`, -10.1%; that for `CC(=O)N(Cc1noc(C2CC2)n1)C1CCN(Cc2ccccn2)C1` (stereo not drawn), 122.2%. The result for `COc1cc(N2C[C@@H](C)[C@](O)(C3CC3)C2)ncn1` reads -12.89%; that for `CCOc1cc(CNC(C)c2ccc(F)cc2)ccn1` (stereo not drawn), -5.561%; that for `COc1ccccc1CN(Cc1nc(Cc2ccccc2)no1)C1CC1`, 122.2%. The result for `COc1ccc(CC(=O)Nc2c(C)nc(N3CCCC3)nc2C)cc1` reads 3.23%. As for `COCCCC(=O)N(C)c1ccc(F)c(Cl)c1`, the “Percent Effect” value is recorded as -0.2217%.

In the case of `Cc1cc(C)cc(C2(C(=O)NCC(C)CN3CCCC3=O)CC2)c1` (stereo not drawn), the “Percent Effect” value came to 2.33%. For the compound `O=C(O)[C@@H]1CN(C(=O)c2ccc(Cl)cc2)C[C@H]1c1cccc(F)c1`, the “Percent Effect” value is 111.8%.

As for `Cn1ncc(N2CCOCC2)c(Cl)c1=O`, the “Percent Effect” value is 6.365%. The result for `CC(C)n1cnc2c1C(C(=O)N1CCCC1)N(CC1CC1)CC2.O=C(O)C(F)(F)F` (stereo not drawn) reads 12.69%. Turning to `Cc1cccc(NC(=O)CN(C)C(=O)c2scnc2C)n1`, the “Percent Effect” value worked out at 117.3%. With `Cc1ccc(CN2CC[C@@H]3[C@@H](CO[C@H]3CN3CCN(C)CC3)C2)cc1.O=C(O)C(F)(F)F.O=C(O)C(F)(F)F.O=C(O)C(F)(F)F` the figure was 118.8%; with `c1ccc(-c2nnc(N3CCCC4(CCOC4)C3)s2)cc1` (stereo not drawn), 56.2%; with `CN(C)Cc1cn2c(n1)CN(CC1CCCC1)CC2.O=C(O)C(F)(F)F.O=C(O)C(F)(F)F`, -16.91%. On to `O=c1[nH]nc2c(S(=O)(=O)N3CCN(c4ccc(F)cc4)CC3)cccn12`, for which the “Percent Effect” value amounted to 130.4%. The result for `c1cnnc(NCC2CN(CCn3cccn3)CCO2)c1` (stereo not drawn) reads -18.13%. As to `O=C(O)C(F)(F)F.O=C(c1ccc2[nH]ccc2c1)N1Cc2nc(CN3CCCCC3)oc2C1`, the “Percent Effect” value was -9.773%. For the compound `COc1ccc(OC)c2c(C)cc(N(C)CCO)nc12`, the “Percent Effect” value is -15.31%. The result for `O=C(Nc1ccc2c(c1)OC1(CCCC1)O2)c1ccc(=O)[nH]n1` reads -12.04%. With `CC(C)(C)NC(=O)COc1ccc(Oc2ccccn2)cc1` the figure was -9.446%; with `COC1CCN(C(=O)Cn2nc(C)cc2C)CC1`, -14.02%. Take `CCCSCC(=O)NCc1cccc(CN(C)CC)c1`: the “Percent Effect” value was 105%. The result for `O=C(C1CCCO1)N1CCc2onc(-c3ccc(Cl)cc3)c2C1` (stereo not drawn) reads 0.5907%; that for `CCN(CCNCc1ccc(C#N)cc1)C1CC1`, -16.49%. As for `CN1CCN(CCCNC(=O)c2cc(Cl)c3c(c2)OCO3)CC1`, the “Percent Effect” value is 11.84%. With `O=C(Cc1cccnc1)NC1CCCN(CCCc2ccccc2)C1` (stereo not drawn), the “Percent Effect” value was 124.1%.

With `CCc1nc(C)cc(N2CCCC(C(=O)c3ccc(OC)cc3C)C2)n1` (stereo not drawn), the “Percent Effect” value is -51.86%. The result for `O=C(O)c1cccn1-c1ccc2c(c1)OCCO2` reads 96.33%; that for `CC(=O)Nc1cccc(C(C)NCC2CCS(=O)(=O)CC2)c1` (stereo not drawn), 10.2%. The result for `CCc1nnc(CN2CCCC(c3cc(C(N)=O)[nH]n3)C2)o1` (stereo not drawn) reads 123.6%; that for `CCn1cnnc1CNC(=O)NC(c1ccccc1)C1CCCC1` (stereo not drawn), 9.923%. With `Cc1ccn(-c2ccccc2NCc2ccccn2)n1` the figure was 5.866%. With `CC(O)Cc1cn(CC2CCN(c3nccc4occc34)CC2)nn1` (stereo not drawn), the “Percent Effect” value is 2.668%. The result for `Cc1nc(-n2cnnc2)ccc1-c1cccc2c1CCNC2` reads -4.509%; that for `Cc1ccc(F)c(NS(=O)(=O)c2cc(C(=O)O)oc2C)c1`, 98.71%. The result for `CC(C)N1CC(C(=O)NCCc2csc(-c3ccncc3)n2)CC1=O` (stereo not drawn) reads 2.271%; that for `CS(=O)(=O)CCC(=O)N1C[C@@H]2CC[C@H](C1)N(Cc1ccccc1)C2=O`, 8.046%; that for `O=C(CCc1ccc(C(F)(F)F)cc1)N1CCCS1(=O)=O`, -13.79%. For `Fc1cccc(Oc2ccc(CNCC3CNc4ccnn4C3)cn2)c1` (stereo not drawn), the “Percent Effect” value is 5.815%. The result for `Cc1noc2ncc(C(=O)N3CCCC3c3ccncc3)cc12` (stereo not drawn) reads 1.131%; that for `Cc1cccc2c1cnn2CCCNC(=O)C(C)C`, -3.766%.

As for `Cc1cc(C)nc(N2CCC(NCCSc3nnnn3C)CC2)n1`, the “Percent Effect” value stood at -14.51%. With `CC1(C)OC(=O)N(CC(=O)N2CCC(c3ccccc3Cl)C2)C1=O` (stereo not drawn) the figure was 91.31%. The result for `CCc1cccc2cc(CNCCOC)c(=O)[nH]c12` reads 77.28%. With `Cc1nc(C)c(CC(=O)N2CCC(c3ccn4nccc4n3)CC2)s1` the figure was 148.4%; with `Cc1ccc(CNS(=O)(=O)CC2=NC(=O)n3cccc3C2=O)cc1`, 16.21%. As to `COc1ccc(CN2CC(O)CN(C(=O)OCC(C)(C)C)CC2=O)cc1` (stereo not drawn), the “Percent Effect” value is reported as 112.6%. Turning to `CCc1[nH]c2c(CNC(=O)C3CNC(=O)C3)cc(C)cc2c1C` (stereo not drawn), the “Percent Effect” value is -7.809%. The result for `Cc1ccc2[nH]c(CN3CC[C@@H](N4CCN(C)CC4)[C@H](O)C3)c(C)c2c1` reads 130.9%. The result for `Cn1cc2c(n1)C(CNC1CCOCC1)OCC2.O=C(O)C(F)(F)F` (stereo not drawn) reads -8.385%.
